# Measured values taken from ChEMBL document CHEMBL4513216, “Probing the Open Global Health Chemical Diversity Library for Multistage-Active Starting Points for Next-Generation Antimalarials” (ACS Infect Dis, 2020).
# Out of some 69,000 compounds screened, about 8,600 (12%) showed an effect of 50% or more. The sample as a whole holds a higher share of strong results than the screen did.
# Test system: Plasmodium berghei
# Assay: Screen against P. berghei liver stage (PbLuc), transformed with Luciferase, at 10uM
# Type: functional, HepG2
# Details: tested at 10 uM
row,SMILES,INHIBITION
1,CCN(CC(F)(F)F)C(=O)C1CCCN(Cc2cscn2)C1 (centres undefined),-116%
2,CC(C(=O)Nc1cccc(N2CCCCC2)c1)n1cncn1 (centres undefined),70.7%
3,CCCc1nc(CN2CCCC(c3noc(C4CC4)n3)C2)no1 (centres undefined),4.71%
4,O=C1Nc2ccccc2C12CCCN(Cc1ccc3c(c1)OCCO3)C2 (centres undefined),43.3%
5,CC[C@@H]1N(Cc2ccncc2)CCC[C@]12CCC(=O)N2C,18.6%
6,Cc1csc(C(Cc2ccsc2)NC(=O)C2CCN(S(C)(=O)=O)CC2)n1 (centres undefined),-11.7%
7,COc1ncc(-c2ccc(O)cc2)c(OC)n1,27.6%
8,CCOCc1cnc2n1CCN(C(=O)Cc1cccs1)C2C (centres undefined),34.6%
9,O=C(NCC1CCC2(CC1)OCCO2)c1ccncc1F,57.7%
10,Cn1ccc(CNC(=O)Nc2ccc(S(=O)(=O)C(F)F)cc2)c1,30.4%
11,COc1ccc(CNC[C@H]2COCc3nc4cccnc4n32)cc1,6.55%
12,COc1ccc([C@@H]2CN(Cc3ccncc3)C[C@H]2c2cc[nH]n2)cc1,39.3%
13,NC(=O)C1CCN(C(=O)NCc2cccnc2OCC(F)(F)F)C1 (centres undefined),56.4%
14,CCc1nc2c(N3CCC4(CC3)CNC(=O)C4)ncnc2o1,9.91%
15,Cc1cc(N2CCCC2)nc(CNS(=O)(=O)Cc2ccccc2)n1,81%
16,CC(C)c1cc(NCC(C)N2CCCC2)n2nccc2n1 (centres undefined),65.1%
17,O=C(N1CCOCC1)[C@@]12CCO[C@@H]1CCN(Cc1ccncc1)C2,83.2%
18,c1ncn(CC2CN(Cc3csc(C4CCCC4)n3)CCO2)n1 (centres undefined),58.3%
19,CCCS(=O)(=O)N1CCCC(CCC(=O)N(C)CCc2ccccn2)C1 (centres undefined),27.6%
20,CNc1cc(CNC(=O)c2cccnc2)nc(-c2ccncc2)n1,27.8%
21,Cc1cc(C)n(CC(C)CNC(=O)NCc2c(C)cc(C)[nH]c2=O)n1 (centres undefined),42.3%
22,Cn1cc(C(=O)N2CCCC2c2[nH]ncc2C(N)=O)cn1 (centres undefined),7.52%
23,O=C(CC1CCN(CCc2ccccc2)CC1)N1CCCOCC1,33.2%

row,SMILES,INHIBITION
1,Cc1ccsc1CN(Cc1ncccc1C(=O)O)C1CC1,31.9%
2,c1csc(CCC2CCCCN2Cc2noc(C3CC3)n2)c1 (centres undefined),34.9%
3,Cc1cc(CNc2cc(Cl)ccc2C)no1,-4.4%
4,COc1ccccc1CN1CC[C@H]2C[C@@H](C(=O)N3CCCC3)O[C@H]2C1,-16.6%
5,CCCN1CC[C@@H]2OC[C@H](C(=O)Nc3cccnc3)C[C@@H]2C1,59.9%
6,CC1CN(C(=O)NCc2cccc(C#N)c2)CCN1CC(F)(F)F (centres undefined),19%
7,O=C(C1CCN(Cc2nc(-c3ccco3)no2)CC1)N1CCCC1,25.1%
8,O=S(=O)(c1ccccc1)N1C[C@@H]2CCCCN(Cc3cccs3)[C@@H]2C1,11.8%
9,CC(C)NC(=O)C1CCN(c2nc3nc[nH]c(=O)c3s2)CC1,4.35%
10,Cc1cccc2nc(CNC(=O)N3CCC(OCC4CC4)CC3)cn12,51.2%
11,Cc1n[nH]c(C)c1NC(=O)CN1CCN(c2nccs2)C(C)C1 (centres undefined),14.4%
12,CCN1CC(C(=O)NCCc2csc(-c3ccncc3)n2)CC1=O (centres undefined),-2.92%
13,COCc1nc(C(=O)NS(=O)(=O)c2ccc(Cl)cc2F)cs1,-64.25%
14,CNc1cc(C2CN(C(=O)c3ccn(C)n3)CCO2)nc(C)n1 (centres undefined),-29%
15,Cc1cccnc1C(Nc1nccc(C2CCCC2)n1)C1CC1 (centres undefined),0.164%
16,Cc1cc(F)cc(S(=O)(=O)Nc2noc(C)n2)c1,31.5%
17,Cc1nc(CN2CCCC(Nc3ncnc4ccccc34)C2)no1 (centres undefined),90.2%
18,CN(C(=O)CN1CCc2nn(C)c(=O)cc2C1)c1nccs1,29%
19,Cc1cccc(C)c1NC(=O)CN(C)C(C)c1nc(C(C)(C)C)no1 (centres undefined),34.6%
20,CN(C(=O)C1CCCC1)C(c1cccc(F)c1)c1ccccn1 (centres undefined),5.7%
21,Cc1nn(C)c(C)c1CC(=O)N1CCc2nnc(N(C)C)cc2C1,42.65%
22,CC(C)(C)c1nc(CN2CCc3onc(-c4cccc(F)c4)c3C2)no1,67.7%
23,Cc1nc(CN2CCc3c(nc(C4CC4)n3C)C2)nc2ccccc12,74.1%

row,SMILES,INHIBITION
1,CNC(=O)c1cccc(CN2CCN(C3=NCC(C)(C)S3)CC2)c1,28.7%
2,Cc1cc(C)c(C(=O)N2CCOCC2c2c(C)n[nH]c2C)o1 (centres undefined),-8.4%
3,COCC1CN(Cc2ccccn2)Cc2cn(C)nc21 (centres undefined),45.1%
4,CC(NCc1ccccc1Br)c1ccc2[nH]c(=O)[nH]c2c1 (centres undefined),51.6%
5,CCNC(=O)[C@@H]1C[C@@H](N)CN1C(=O)C1(c2ccc(OC)cc2)CCCC1,9.55%
6,CCS(=O)(=O)N1CCc2c(cccc2NC(=O)NCCO)C1,50.8%
7,Cc1ccc(N2CCc3ncnc(C4CC4)c3CC2)nn1,58.4%
8,Cn1cc(CN(C/C=C/c2ccccc2)C2CC2)cn1,-59.5%
9,Cn1cccc1C(=O)N1C[C@@H]2CCN(c3cccnc3)C[C@@H]2C1,36.9%
10,Cc1nc(Nc2cnccn2)cc(C2CCCN2C2CCOCC2)n1 (centres undefined),25.6%
11,CC(C)COC(C)C(=O)NCc1ccc(Cn2ccnc2)cc1 (centres undefined),58.3%
12,CC(=O)N1CCN(c2cc(CCNC(=O)C(C)C)nc(C3CC3)n2)CC1,18.3%
13,O=C(NC1CCC(O)CC1)c1ccc2nc(-c3ccccc3)cn2c1 (centres undefined),-25.1%
14,O=C(NCCn1cccn1)Nc1cc(C(=O)N2CCOCC2)ccc1Cl,45.2%
15,Cc1cc(CN2CCN(CC(O)c3cccc(F)c3)CC2)no1 (centres undefined),-17.6%
16,O=C1CCCC2=Nc3nonc3NC(c3ccccc3Cl)C12 (centres undefined),12.3%
17,Cc1ccc(CN(Cc2nc3c(cnn3C)c(=O)[nH]2)C2CC2)o1,15.5%
18,CNc1ccnc(N2C[C@@H](C)[C@](O)(C3CC3)C2)n1,39.9%
19,CN(CCNC(=O)N1CCCC1)C(=O)OC(C)(C)C,-30.5%
20,CCOc1ccc(Cl)c(C(=O)N2CCCC(c3cc(C)[nH]n3)C2)n1 (centres undefined),-4.13%
21,CCn1cc(NC(=O)C2CCN(Cc3nc(C(C)C)no3)CC2)cn1,53.9%
22,Cc1cc(C(=O)N2CCC3(CC2)CC(c2cccnc2)C(=O)N3)no1 (centres undefined),-31.3%
23,COCCNC(=O)C1CN(Cc2cccnc2)Cc2ccnn2C1 (centres undefined),35.7%

row,SMILES,INHIBITION
1,CS(=O)(=O)c1ccc(CN2CCCC3(C2)C(=O)Nc2ccccc23)cc1 (centres undefined),69%
2,O=C(O)c1ccnc(-c2ccnc(N3CCC4(CCO4)CC3)n2)c1,40.2%
3,CNc1cc(C(=O)N2CCC3(CC2)Nc2ccccc2NC3=O)ccn1,57.6%
4,Cc1ccc(C(=O)O)c(N2Cc3cnc(C(C)(C)C)nc3C2)n1,-7.27%
5,COC(=O)c1ccc(S(=O)(=O)N2CCCn3ncnc32)s1,3.84%
6,CN(Cc1ccccc1)CC(C)(C)NC(=O)c1cnns1,25.3%
7,CN(CCCc1ccccc1)C(=O)c1cn2c(n1)CNCC2,61.9%
8,CC(CCc1ccccc1)NC(=O)CNCCCN1CCOCC1 (centres undefined),32.7%
9,CC(C)(C)OC(=O)NCCNC(=O)c1ccc(-c2ccco2)[nH]c1=O,7.12%
10,Cc1noc2nc(C3CCN(Cc4cccnc4)CC3)cc(C(F)F)c12,48.3%
11,COc1ccc(-c2nnc(C(C)N3CCOCC3)o2)cc1 (centres undefined),37.5%
12,CNc1nc2c(s1)C(=O)CN(C(=O)NCCc1ccccc1)C2,23.4%
13,COCCC(=O)Nc1nccn1Cc1ccc(Br)cc1,23.9%
14,CC(=O)Nc1nc(CN2CCOC(Cn3nc(C)cc3C)C2)cs1 (centres undefined),15.6%
15,c1ccc(CN2CCC(NCCc3ccc4c(c3)CCO4)CC2)nc1,25.7%
16,COc1ccsc1C(=O)NCCNc1ccccc1,-33%
17,Cc1nc(-c2ccco2)ccc1C(=O)NCCCN1CCOCC1,24.3%
18,O=C(c1cscn1)N1C[C@H](OCc2cccnc2)[C@H]2COC[C@H]21,3.58%
19,CC(C)(C)NC(=O)CN1CCCC(c2ccc(C(=O)O)cc2)C1 (centres undefined),26.9%
20,O=C(CCC1CCN(Cc2ccncc2)CC1)Nc1ccccc1Cl,70.1%
21,CC(C)(C)C(=O)N1CCC2(CNS(=O)(=O)c3cnccc3O2)C1 (centres undefined),53.2%
22,CCn1cnnc1CNC(=O)NC(c1cccs1)C1CCCC1 (centres undefined),-9.76%
23,O=C(O)C1CCCN1c1nc(-c2ccc(Cl)cc2)cc(C(F)(F)F)n1 (centres undefined),26.7%

row,SMILES,INHIBITION
1,CC(C)(C)NCc1nn(Cc2ccccc2)nc1-c1ccccc1,45.8%
2,Cc1cnn(CCNCC(=O)N2CCN(c3ncccn3)CC2)c1,25.1%
3,CN(C)C(=O)N1C[C@H]2CC[C@@H](C1)N(Cc1nnc(-c3ccccc3)o1)C2,-3.73%
4,Cc1cc(=O)n2ncnc2n1CC(O)COCc1ccccc1Cl (centres undefined),55.4%
5,O=C(COc1coc(CN2CCCCC2)cc1=O)c1ccc(Cl)cc1,38.3%
6,Cc1ccc(C(=O)N2CC(Oc3ccccc3C)C2)s1,18.4%
7,CC(C)c1cc(NC(=O)CN2CCC(C(N)=O)CC2)on1,9.64%
8,Nc1nc(CN2CCN(c3nccs3)CC2)cs1,22.3%
9,CCC(NC(=O)C1CCN(S(=O)(=O)N(C)C)CC1)c1ccc(C)c(C)c1 (centres undefined),21.8%
10,CC(=O)N1CCc2cc(C(=O)O)c(-c3ccsc3)nc2CC1,11.3%
11,Cc1nnc(NCc2ccccc2S(=O)(=O)N(C)C)c(C#N)c1C,15.92%
12,COC1CCN(C(=O)Cc2csc(-c3ccccc3)n2)CC1,-55.9%
13,CS(=O)(=O)N1CCN(C(=O)c2cncs2)CC(C(N)=O)C1 (centres undefined),-0.8525%
14,c1cc(-c2nnn3c2COC(CNCc2nccs2)C3)ccn1 (centres undefined),32.4%
15,CCc1nccn1C1CCCN(C(=O)c2cnn3cccnc23)C1 (centres undefined),55.4%
16,CCc1ocnc1C(=O)N1CCOC(CCCC(C)C)C1 (centres undefined),12.8%
17,CC(C)OCCCN(Cc1ccncc1)Cc1cccc(F)c1F,-12.9%
18,CN(C)C(=O)CN1C[C@H]2CC[C@@H](C1)N(C(=O)Cc1ccccc1Cl)C2,25.1%
19,c1ccc(-c2nc(CN3CCOC(Cn4cccn4)C3)cs2)cc1 (centres undefined),-6.04%
20,CCc1nc(-c2ccnc(N3CCNCC3)n2)no1,29.6%
21,CNC(=O)C1CN(c2ncccn2)CCN1Cc1ccccc1 (centres undefined),19.3%
22,CCN(Cc1cn(C)nc1-c1ccc2c(c1)OCCO2)CC1CCCO1 (centres undefined),28.5%
